Calls of active or inactive are those of the source. The calls were made as follows: active = hit-call score of the fitted dose curve at least 0.9, where 1 is the maximum; inactive = score below 0.9.
What was measured:
Conditions in all cases: mRNA level, 48 h; actives raise or lower the signal
[1] = read-out: Lipase C (LIPC), LIPC (gene 3990); assay: LTEA_HepaRG_LIPC: Life Technologies and Expression Analysis (LTEA) Assay for Lipase C (LIPC) using HepaRG (AID 2283514)
Procedure, shortened: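 HepaRG, 48 h exposure, 8-pt half-log series from 100 uM in 0.5% DMSO, duplicates. Readout: LIPC mRNA by Fluidigm qRT-PCR, housekeeping-normalized (ACTB/GAPDH/POLR2A). Gain or loss fitted bidirectionally against DMSO baseline.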

[2] = read-out: Lipoprotein lipase (LPL), LPL (gene 4023); assay: LTEA_HepaRG_LPL: Life Technologies and Expression Analysis (LTEA) Assay for Lipoprotein lipase (LPL) using HepaRG (AID 2283515)
Procedure, shortened: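 HepaRG, 48 h exposure, 8-pt half-log dilutions from 100 uM, 0.5% DMSO vehicle, duplicates; qRT-PCR (Fluidigm array) of LPL mRNA vs housekeeping genes; bidirectional curve fit relative to DMSO baseline.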

[3] = read-out: MicroRNA 122 (MIR122), gene 406906; assay: LTEA_HepaRG_MIR122: Life Technologies and Expression Analysis (LTEA) Assay for MicroRNA 122 (MIR122) using HepaRG (AID 2283516); also: the transcript read is the microRNA miR-122
Procedure, shortened: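 qRT-PCR read-out (TaqMan, Fluidigm array), normalized to three housekeeping genes; HepaRG cells dosed 48 h at 8 concentrations up to 100 uM in 0.5% DMSO, duplicate; gain or loss fitted against DMSO baseline.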

[4] = read-out: matrix metalloproteinase-10 (MMP10), MMP10 (gene 4319); assay: LTEA_HepaRG_MMP10: Life Technologies and Expression Analysis (LTEA) Assay for matrix metalloproteinase-10 (MMP10) using HepaRG (AID 2283517)
Procedure, shortened: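 Transcript levels come from Fluidigm qRT-PCR normalized to three housekeeping genes, with curves fitted bidirectionally against 0.5% DMSO. Human HepaRG cells were dosed for 48 hours at concentrations up to 100 uM.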

MYC, MYC (gene 4609) = assay: LTEA_HepaRG_MYC: Life Technologies and Expression Analysis (LTEA) Assay for MYC using HepaRG (AID 2283518)
Procedure, shortened: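 Differentiated HepaRG cells exposed 48 h in serum-free induction medium to 8 concentrations (top 100 uM, half-log steps; 0.5% DMSO), duplicate. MYC mRNA measured by Fluidigm qRT-PCR, normalized to ACTB, GAPDH, POLR2A; bidirectional fit versus DMSO.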

[5] = read-out: matrix metalloproteinase-3 (MMP3), MMP3 (gene 4314); assay: LTEA_HepaRG_MMP3: Life Technologies and Expression Analysis (LTEA) Assay for matrix metalloproteinase-3 (MMP3) using HepaRG (AID 2283519)
Procedure, shortened: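 qRT-PCR read-out of MMP3 mRNA (normalised to three housekeeping genes) in HepaRG liver cells after 48 h chemical exposure; 8-point half-log series, top 100 uM, 0.5% DMSO vehicle. Bidirectional curve fitting against DMSO baseline.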

[6] = read-out: Nuclear factor NF-kappa-B p105 subunit (Homo sapiens) (UniProt P19838); assay: LTEA_HepaRG_NFKB1: Life Technologies and Expression Analysis (LTEA) Assay for Nuclear Factor Kappa B Subunit 1 (NFKB1) using HepaRG (AID 2283521)
Procedure, shortened: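 Differentiated human HepaRG cells were exposed for 48 h in serum-free induction medium to eight concentrations (top 100 uM, half-log steps, 0.5% DMSO), in duplicate. NFKB1 mRNA was measured by TaqMan qRT-PCR, normalized to ACTB/GAPDH/POLR2A, and fitted bidirectionally against DMSO.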

[7] = read-out: Protein phosphatase 2A (PPP2R4), PTPA (gene 5524); assay: LTEA_HepaRG_PPP2R4: Life Technologies and Expression Analysis (LTEA) Assay for Protein phosphatase 2A (PPP2R4) using HepaRG (AID 2283522)
Procedure, shortened: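 HepaRG, 48 h exposure, 8-pt half-log series from 100 uM, 0.5% DMSO vehicle, duplicates. Readout: PPP2R4 mRNA, Fluidigm qRT-PCR, housekeeping-normalized. Bidirectional curve fit vs DMSO baseline.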

[8] = read-out: Phosphatase and tensin (PTEN), PTEN (gene 5728); assay: LTEA_HepaRG_PTEN: Life Technologies and Expression Analysis (LTEA) Assay for Phosphatase and tensin (PTEN) using HepaRG (AID 2283523)
Procedure, shortened: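 HepaRG, 48 h exposure, 8-pt half-log series from 100 uM top, 0.5% DMSO vehicle, duplicates. Readout: Fluidigm qRT-PCR of PTEN transcript; housekeeping normalization (ACTB, GAPDH, POLR2A). Gain or loss fitted relative to DMSO baseline.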

[9] = read-out: solute carrier (SLC22A1), SLC22A1 (gene 6580); assay: LTEA_HepaRG_SLC22A1: Life Technologies and Expression Analysis (LTEA) Assay for solute carrier (SLC22A1) using HepaRG (AID 2283524)
Procedure, shortened: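 qRT-PCR readout (TaqMan, Fluidigm arrays) of SLC22A1 transcript, normalized to three housekeeping genes; bidirectional curve fit relative to 0.5% DMSO vehicle. Differentiated human HepaRG cells, 48 h chemical exposure, top concentration 100 uM, half-log steps, eight points.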

[10] = read-out: Pyruvate Dehydrogenase Kinase 4 (PDK4), PDK4 (gene 5166); assay: LTEA_HepaRG_PDK4: Life Technologies and Expression Analysis (LTEA) Assay for Pyruvate Dehydrogenase Kinase 4 (PDK4) using HepaRG (AID 2283525)
Procedure, shortened: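 HepaRG (human liver line), 48 h chemical exposure, 8-pt half-log CRC top 100 uM, 0.5% DMSO vehicle, duplicates. Readout: TaqMan qRT-PCR of PDK4 mRNA, housekeeping-normalized; gain/loss fit relative to DMSO baseline.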

[11] = read-out: NAD(P)H dehydrogenase [quinone] 1 (NQO1), NQO1 (gene 1728); assay: LTEA_HepaRG_NQO1: Life Technologies and Expression Analysis (LTEA) Assay for NAD(P)H dehydrogenase [quinone] 1 (NQO1) using HepaRG (AID 2283526)
Procedure, shortened: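 qRT-PCR read-out (Fluidigm TaqMan), normalized to three housekeeping genes, after 48 h chemical exposure of HepaRG cells. Concentrations: eight points, top 100 uM, half-log steps, 0.5% DMSO vehicle. Gain or loss of signal fitted relative to DMSO.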

[12] = read-out: succinate dehydrogenase complex iron sulfur subunit B (SDHB), SDHB (gene 6390); assay: LTEA_HepaRG_SDHB: Life Technologies and Expression Analysis (LTEA) Assay for succinate dehydrogenase complex iron sulfur subunit B (SDHB) using HepaRG (AID 2283528)
Procedure, shortened: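 HepaRG, 48 h exposure, 8-pt half-log series from 100 uM in 0.5% DMSO, duplicates. Readout: SDHB mRNA by Fluidigm qRT-PCR vs housekeeping genes; bidirectional fit relative to DMSO.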

[13] = read-out: Signal transducer and activator of transcription 3 (Homo sapiens) (UniProt P40763); assay: LTEA_HepaRG_STAT3: Life Technologies and Expression Analysis (LTEA) Assay for Signal transducer and activator of transcription (STAT3) using HepaRG (AID 2283529)
Procedure, shortened: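 HepaRG, 48 h exposure, 8-pt half-log series (top 100 uM), 0.5% DMSO vehicle, duplicates. Readout: STAT3 transcript by Fluidigm qRT-PCR, housekeeping-normalized; bidirectional fit vs DMSO baseline.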

[14] = read-out: solute carrier (SLCO1B1), SLCO1B1 (gene 10599); assay: LTEA_HepaRG_SLCO1B1: Life Technologies and Expression Analysis (LTEA) Assay for solute carrier (SLCO1B1) using HepaRG (AID 2283530)
Procedure, shortened: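 Differentiated human HepaRG cells were exposed for 48 h in serum-free induction medium to eight half-log concentrations, top 100 uM, in 0.5% DMSO. SLCO1B1 mRNA was measured by qRT-PCR, normalized to ACTB, GAPDH and POLR2A, and fitted bidirectionally against DMSO.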

[15] = read-out: sulfotransferase 2A1 (SULT2A1), SULT2A1 (gene 6822); assay: LTEA_HepaRG_SULT2A1: Life Technologies and Expression Analysis (LTEA) Assay for sulfotransferase 2A1 (SULT2A1) using HepaRG (AID 2283531)
Procedure, shortened: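 HepaRG human liver cells, 48 h exposure in serum-free induction medium to 8 half-log concentrations topping at 100 µM (0.5% DMSO), duplicate wells. SULT2A1 mRNA measured by TaqMan qRT-PCR, normalized to ACTB/GAPDH/POLR2A; bidirectional fit against DMSO.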

[16] = read-out: Transforming Growth Factor (TGFA), TGFA (gene 7039); assay: LTEA_HepaRG_TGFA: Life Technologies and Expression Analysis (LTEA) Assay for Transforming Growth Factor (TGFA) using HepaRG (AID 2283532)
Procedure, shortened: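 qRT-PCR read-out of TGFA transcript, normalized to three housekeeping genes, fitted bidirectionally against 0.5% DMSO baseline. Human HepaRG cultures received chemicals for 48 h at eight half-log concentrations, top 100 uM.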

[17] = read-out: Transforming Growth Factor (TGFB1), TGFB1 (gene 7040); assay: LTEA_HepaRG_TGFB1: Life Technologies and Expression Analysis (LTEA) Assay for Transforming Growth Factor (TGFB1) Transporter using HepaRG (AID 2283533)
Procedure, shortened: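 Differentiated HepaRG cells exposed 48 hr in serum-free induction medium to eight half-log concentrations up to 100 uM (0.5% DMSO), duplicate; TGFB1 mRNA by TaqMan qRT-PCR normalised to ACTB, GAPDH, POLR2A; bidirectional fit against DMSO.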

[18] = read-out: Nuclear factor erythroid 2-related factor 2 (Homo sapiens) (UniProt Q16236); assay: LTEA_HepaRG_NFE2L2: Life Technologies and Expression Analysis (LTEA) Assay for Nuclear factor erythroid 2-related factor 2 (NFE2L2) Transcription Factor using HepaRG (AID 2283527);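 also: TaqMan qRT-PCR transcript level normalised to ACTB GAPDH and POLR2A housekeeping genes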
Procedure, shortened: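 HepaRG, 48 h dosing, 8-pt half-log series from 100 uM in 0.5% DMSO, duplicates. Read-out: NFE2L2 mRNA by qRT-PCR (ACTB/GAPDH/POLR2A normalization). Bidirectional curve fit vs DMSO baseline.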

[19] = read-out: Paternally Expressed 10 (PEG10), PEG10 (gene 23089); assay: LTEA_HepaRG_PEG10: Life Technologies and Expression Analysis (LTEA) Assay for Paternally Expressed 10 (PEG10) using HepaRG (AID 2283520)
Procedure, shortened: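 qRT-PCR read-out: PEG10 mRNA normalised to three housekeeping genes, fitted bidirectionally against 0.5% DMSO vehicle. HepaRG cells received test chemicals for 48 h in serum-free induction medium, 8 points, top 100 uM, half-log steps.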

Measured: AC50

Sequence of Signal transducer and activator of transcription 3 (Homo sapiens) (P40763 whole entry, looked up): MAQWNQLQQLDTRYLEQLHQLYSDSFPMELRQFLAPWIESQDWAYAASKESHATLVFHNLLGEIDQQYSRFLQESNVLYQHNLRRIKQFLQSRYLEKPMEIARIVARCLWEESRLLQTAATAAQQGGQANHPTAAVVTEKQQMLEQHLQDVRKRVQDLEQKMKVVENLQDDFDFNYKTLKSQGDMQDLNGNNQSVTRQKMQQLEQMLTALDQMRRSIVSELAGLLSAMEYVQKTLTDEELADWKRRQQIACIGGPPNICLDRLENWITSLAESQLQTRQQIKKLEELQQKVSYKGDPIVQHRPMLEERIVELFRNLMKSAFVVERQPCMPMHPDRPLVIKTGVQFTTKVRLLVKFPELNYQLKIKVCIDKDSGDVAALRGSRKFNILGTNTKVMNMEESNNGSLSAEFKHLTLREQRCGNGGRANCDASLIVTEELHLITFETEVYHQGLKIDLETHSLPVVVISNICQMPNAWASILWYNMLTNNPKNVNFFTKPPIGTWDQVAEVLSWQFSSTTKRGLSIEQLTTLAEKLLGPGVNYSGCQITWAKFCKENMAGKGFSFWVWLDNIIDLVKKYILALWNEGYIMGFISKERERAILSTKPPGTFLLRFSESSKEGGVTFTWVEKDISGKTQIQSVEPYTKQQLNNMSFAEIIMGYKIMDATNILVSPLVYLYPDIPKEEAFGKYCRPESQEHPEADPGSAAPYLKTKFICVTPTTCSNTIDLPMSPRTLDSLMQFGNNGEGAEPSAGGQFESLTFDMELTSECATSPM
Sequence of Nuclear factor erythroid 2-related factor 2 (Homo sapiens) (Q16236 whole entry, looked up): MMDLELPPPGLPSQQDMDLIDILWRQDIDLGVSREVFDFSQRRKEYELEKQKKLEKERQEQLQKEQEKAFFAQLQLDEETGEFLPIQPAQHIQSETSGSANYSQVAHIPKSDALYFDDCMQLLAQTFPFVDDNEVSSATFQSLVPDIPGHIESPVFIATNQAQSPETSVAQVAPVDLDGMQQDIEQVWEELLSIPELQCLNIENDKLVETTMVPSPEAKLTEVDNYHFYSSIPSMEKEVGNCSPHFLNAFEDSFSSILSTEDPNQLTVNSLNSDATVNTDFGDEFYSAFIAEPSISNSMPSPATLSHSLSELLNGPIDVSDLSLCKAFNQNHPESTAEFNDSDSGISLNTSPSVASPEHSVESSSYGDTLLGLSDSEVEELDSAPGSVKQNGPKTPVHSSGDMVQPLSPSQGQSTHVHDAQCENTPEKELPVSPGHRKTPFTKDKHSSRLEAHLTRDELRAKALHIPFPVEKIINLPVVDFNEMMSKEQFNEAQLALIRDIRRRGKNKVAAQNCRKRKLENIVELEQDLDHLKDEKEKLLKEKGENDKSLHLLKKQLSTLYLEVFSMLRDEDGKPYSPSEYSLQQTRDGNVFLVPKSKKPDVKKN
Sequence of Nuclear factor NF-kappa-B p105 subunit (Homo sapiens) (P19838 whole entry, looked up): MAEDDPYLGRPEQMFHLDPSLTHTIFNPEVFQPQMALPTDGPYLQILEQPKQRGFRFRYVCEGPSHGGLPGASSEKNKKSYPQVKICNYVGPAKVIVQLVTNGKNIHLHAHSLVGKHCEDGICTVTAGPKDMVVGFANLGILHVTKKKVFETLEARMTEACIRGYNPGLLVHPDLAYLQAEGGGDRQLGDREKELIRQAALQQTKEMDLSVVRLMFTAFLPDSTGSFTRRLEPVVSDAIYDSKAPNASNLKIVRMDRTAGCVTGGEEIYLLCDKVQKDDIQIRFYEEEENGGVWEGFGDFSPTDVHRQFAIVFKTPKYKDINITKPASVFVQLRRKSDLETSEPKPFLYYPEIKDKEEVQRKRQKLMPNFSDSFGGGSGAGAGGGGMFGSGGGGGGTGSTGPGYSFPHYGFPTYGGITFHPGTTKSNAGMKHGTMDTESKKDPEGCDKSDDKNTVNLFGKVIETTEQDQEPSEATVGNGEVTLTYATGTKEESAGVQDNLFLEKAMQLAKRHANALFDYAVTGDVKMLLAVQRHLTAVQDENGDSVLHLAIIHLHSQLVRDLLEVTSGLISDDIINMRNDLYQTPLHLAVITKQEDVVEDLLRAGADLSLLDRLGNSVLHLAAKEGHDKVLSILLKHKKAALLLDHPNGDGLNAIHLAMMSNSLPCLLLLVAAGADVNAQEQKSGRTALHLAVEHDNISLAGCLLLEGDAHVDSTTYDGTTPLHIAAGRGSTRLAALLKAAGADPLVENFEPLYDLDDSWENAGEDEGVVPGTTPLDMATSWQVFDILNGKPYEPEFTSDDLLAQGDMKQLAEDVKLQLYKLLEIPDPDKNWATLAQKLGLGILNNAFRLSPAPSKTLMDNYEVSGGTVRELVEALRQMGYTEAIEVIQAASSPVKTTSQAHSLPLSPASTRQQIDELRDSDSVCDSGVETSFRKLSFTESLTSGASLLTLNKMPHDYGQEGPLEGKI

C[C@]12C[C@H](O)[C@H]3[C@@H](CCC4=CC(=O)CC[C@@]43C)[C@@H]1CC[C@@H]2C(=O)CO
active: [14] 50 µM | [15] 66.4 µM
not listed: [18] | [19]
inactive: all other assays above

O=C(O)C1(C(=O)Nc2ccc(Cl)cc2Cl)CC1
active: [1] 76.2 µM | [3] 50 µM | [5] 50 µM | [6] 22.9 µM | [9] 74.3 µM | [10] 7.18 µM | [12] 78.4 µM | [14] 77.1 µM | [15] 87.4 µM
inactive: [2] | [4] | MYC, MYC (gene 4609) | [8] | [11] | [18] | [13] | [16] | [17]

c1ccc(Nc2ccccc2)cc1
not listed: [7] | [18] | [19]
inactive: all other assays above

CCCOC(=O)c1ccc(C(=O)OCCC)nc1
not listed: [7] | [19]
inactive: all other assays above

CCN(Cc1c(F)cccc1Cl)c1c([N+](=O)[O-])cc(C(F)(F)F)cc1[N+](=O)[O-]
active: [1] 50 µM | MYC, MYC (gene 4609) 50 µM | [9] 29.6 µM
not listed: [18] | [19]
inactive: all other assays above

CCCOC(=O)NCCCN(C)C
not listed: [6] | [7]
inactive: all other assays above
